The test system of assay [1] is DLD1. Briefly: cell viability (CellTiter-Glo) relative to plate median (fraction of plate median); higher = more viable cells. The note with it: 5 µM; treatment time 24 h; reporter: 7TFP. A digest of the protocol:
(§1)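 Two independent replicates were averaged for each reported value. Library compounds were applied at a final 5 µM for 24 h to colorectal cancer cell lines stably expressing lentiviral TCF/Wnt firefly luciferase reporters. Firefly luciferase or CellTiterGlo luminescence from each well was normalised to the plate median.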
(In ATP-based viability assays light output follows the ATP content of the culture.)

A further assay has as its system HCT116. The assay is described as above. The note with it: 5 µM; treatment time 24 h; reporter: TCF4/Wnt. A digest of the protocol: as §1
Assay [2] concerns SW480. Described as above. Particulars: 5 µM; treatment time 24 h; reporter: 7TFP. A digest of the protocol: as §1
Assay [3] concerns DLD1. Briefly: TCF/Wnt firefly luciferase reporter signal relative to plate median (fraction of plate median); higher = higher Wnt reporter signal. The note with it: 5 µM; treatment time 24 h; reporter: 7TFP. A digest of the protocol:
as §1

The subject of assay [4] is SW480. Described as above. The note with it: 5 µM; treatment time 24 h; reporter: 7TFP. A digest of the protocol:
as §1

± gives the standard deviation of the averaged measurements.

With `CC(=O)c1cc(CC=C(C)C)c(O)c(CC=C(C)C)c1`, the cell viability in the assay with DLD1 [1] was 1.05 ± 0.014; in the assay on HCT116, 1.02 ± 0.035; in the assay on SW480 [2] it was 0.95 ± 0.011. Further, the “TCF/Wnt firefly luciferase reporter signal” value in the assay on DLD1 [3] was 1.08 ± 0.15; in the assay on SW480 [4], 1.14 ± 0.064.
For `O=C(Nc1ccc([N+](=O)[O-])cc1Cl)c1cc(Cl)ccc1O` the same measures were 0.764 ± 0.05, 0.614 ± 0.13, 0.779 ± 0.3, 0.92 ± 0.064 and 0.964 ± 0.22.
For `COc1cccc2c1CCC1=CC(=O)CC[C@@]12C` the same measures were 1.09 ± 0.099, 1.004 ± 0.0085, 1.03 ± 0.021, 0.944 ± 0.073 and 0.967 ± 0.1.
As to `CN1CCC[C@@H]1CCO[C@](C)(c1ccccc1)c1ccc(Cl)cc1`, the cell viability was 0.982 ± 0.096 with DLD1 [1], 0.917 ± 0.018 with HCT116 and 1.05 ± 0.042 in the assay with SW480 [2]. Besides, the results for the “TCF/Wnt firefly luciferase reporter signal” value in the assay on DLD1 [3] and in the assay with SW480 [4] were 0.913 ± 0.19 and 0.87 ± 0.041, respectively.
With `Nc1[nH]cnc2ncnc1-2`, the cell viability worked out at 1.2 in the assay on DLD1 [1], 1.1 ± 0.071 in the assay with HCT116 and 1.82 ± 0.028 in the assay on SW480 [2]. The “TCF/Wnt firefly luciferase reporter signal” value with DLD1 [3] turned out to be 0.981 ± 0.012; in the assay with SW480 [4], 1.65 ± 0.26.
For `O=S(=O)(O)CCS` the same measures were 1.01 ± 0.058, 1.06 ± 0.014, 1.02 ± 0.054, 1.01 ± 0.19 and 1.1 ± 0.028.
`CC[n+]1c(-c2ccccc2)c2cc(N)ccc2c2ccc(N)cc21`: the results for the cell viability in the assay with DLD1 [1], with HCT116 and in the assay on SW480 [2] were 1.1 ± 0.014, 1.1 ± 0.057 and 1.22, respectively. The entries for the “TCF/Wnt firefly luciferase reporter signal” value in the assay on DLD1 [3] and in the assay on SW480 [4] were 0.96 ± 0.085 and 1.08 ± 0.12, respectively.
With `CC1=CCCC(C)=CCC(C)(C)C=CC1` [HUMULENE (alpha)], the cell viability with DLD1 [1] amounted to 0.978 ± 0.013; in the assay with HCT116 it was 1.01 ± 0.027; with SW480 [2], 0.965 ± 0.021. Moreover, the “TCF/Wnt firefly luciferase reporter signal” value is 1.04 with DLD1 [3] and 1.15 ± 0.13 in the assay on SW480 [4].
The matching figures for `COc1cc(-c2coc3cc(O[C@@H]4O[C@H](CO)[C@@H](O)[C@H](O)[C@H]4O)c(OC)c(O)c3c2=O)cc(O)c1OC`: 1.1 ± 0.057, 1.12 ± 0.078, 1.09 ± 0.014, 1.01 ± 0.15 and 0.885 ± 0.023.
The matching figures for `COc1cc(C(=O)NCCCCCC(=O)O)cc(OC)c1OC`: 0.981 ± 0.015, 0.921 ± 0.044, 1.01 ± 0.014, 0.865 ± 0.023 and 0.902 ± 0.046.
As for `COc1ccc(-c2cc(=O)c3ccccc3o2)cc1OC`, the results for the cell viability in the assay with DLD1 [1], in the assay with HCT116 and in the assay on SW480 [2] were 1.07 ± 0.05, 1.01 and 1.06 ± 0.057, respectively. The entries for the “TCF/Wnt firefly luciferase reporter signal” value with DLD1 [3] and in the assay with SW480 [4] were 0.906 ± 0.0099 and 1.03 ± 0.035, respectively.
For `OCc1ccccc1O`, the cell viability in the assay with DLD1 [1] was determined as 1.11 ± 0.14; in the assay on HCT116, 1.19 ± 0.035; in the assay with SW480 [2], 1.14 ± 0.05. The “TCF/Wnt firefly luciferase reporter signal” value with DLD1 [3] came out at 1.06 ± 0.12; in the assay with SW480 [4] it was 0.866 ± 0.042.
Consider `CCCCS(=N)(=O)CCC(N)C(=O)O` (stereo not given), for which the cell viability turned out to be 1.04 ± 0.021 in the assay with DLD1 [1], 0.948 ± 0.22 with HCT116 and 1.08 ± 0.014 with SW480 [2]. The “TCF/Wnt firefly luciferase reporter signal” value in the assay on DLD1 [3] is 1.05 ± 0.028; in the assay with SW480 [4], 1.03 ± 0.11.
Take `NCCC(=O)c1ccccc1N`: the cell viability in the assay on DLD1 [1] turned out to be 1.03 ± 0.052; in the assay with HCT116, 1.08 ± 0.057; in the assay with SW480 [2], 0.987 ± 0.0085. Further, the “TCF/Wnt firefly luciferase reporter signal” value in the assay on DLD1 [3] was 0.981 ± 0.042; in the assay with SW480 [4], 0.838 ± 0.016.
As for `C[C@]12CC[C@@H]3c4ccc(OS(=O)(=O)O)cc4CC[C@H]3[C@@H]1CCC2=O`, the values for the cell viability with DLD1 [1], in the assay with HCT116 and with SW480 [2] were 1.03 ± 0.035, 1.12 ± 0.014 and 1 ± 0.014, respectively. Moreover, the results for the “TCF/Wnt firefly luciferase reporter signal” value in the assay with DLD1 [3] and with SW480 [4] were 1.24 ± 0.21 and 1.23 ± 0.028, respectively.

Values taken from the supplement of paper PMC6522484.
